These results are taken from PubChem BioAssay AID1347426 (Functional Genomics Laboratory (NCATS/FGL), 2020).

Among all 31,000 sequences or so, about 1,400 (4.5%) were called active.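 Rule for the calls: active = median seed-adjusted z-score above 1 or below -1; inactive = the rest.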 The entries come from a sample that favours actives as a whole.

This assay in a line: Novel Modifiers of Survival Motor Neuron (SMN) Protein: Gene Identification via Genome-wide siRNA Screen.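 Note: luminescence tracks full-length SMN protein made from the SMN2 reporter.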 As to conditions: HEK293T SMN2-luciferase reporter, siRNA knockdown, 72 h; actives lie on both sides. In short, it runs like this: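 Steps: spot 1 pmol siRNA, add Lipofectamine RNAiMax in serum-free DMEM, seed HEK293T SMN2–luciferase reporter cells; incubate 72 h at 37 °C; add ONE-Glo; normalize luminescence to control siRNA, log10, MAD. Candidates: |MAD| > 1.0.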
Take CCUUCAUCCGUAUCAUGGATT against POLD1: the median seed-adjusted z-score was -0.715 (inactive). The same measure for GCCUAUAGAGGAUCAGUUATT against PCMTD1: 0.0312 (inactive); for AGCAUGUGGUAGACGAGAATT against RGS19: 0.295 (inactive). The same measure for GCUGAUGACUGUCGUUAUATT against TBX3: 0 (inactive). In the case of CCUUUACUUUCUAUAGAAATT against ZNF573, the median seed-adjusted z-score is -0.169 (inactive). Regarding GAUCGCUACUUACAGGAUATT against CYP51A1, the median seed-adjusted z-score is -0.242 (inactive). Under CGAAUAUGAUGAAGAUGUUTT against PHF17 stands 1.01 (active); under GCCUGAUUCUGAGUGAUGATT against SPTLC2, 0 (inactive); under CCUCAUUGAUAACACUAAATT against GBP2, -0.263 (inactive). The same measure for GAAAGUCCAGAUGAGGAUATT against KLF9: 0.767 (inactive); for GUCAAAGAGUGACAACUUUTT against CALB2: 0 (inactive); for GAUGACUUUUGAUAGUGAATT against ODC1: -1.64 (active).

Consider CUAUGUGAUUGAUCAAGGATT against PRKAR1A, for which the median seed-adjusted z-score is 0.428 (inactive). Under GUCACAAGAUGGUCAAAAATT against CTNND2 stands -0.0491 (inactive). Under GCAAUGAACUCAACAGCUATT against ANGPTL7 stands 0 (inactive); under GCUACGAAAUGCUUGCUCATT against GALT, 0.484 (inactive); under GCAAGAAAAAUCUAAGGAATT against ZNF57, 0 (inactive).

As to GCGCGCUACUUUGGGAUAATT against POLR2E, the median seed-adjusted z-score is -1.25 (active).

As to GGAAAACAAGCUCAUCAAUTT against HOXA6, the median seed-adjusted z-score was -0.282 (inactive).

For CAAGGUCUGUAGUCAAAAUTT against ZNF677, the median seed-adjusted z-score is -0.441 (inactive). CGCACGCUCUUCAAAUUCUTT against ADRA2A: the median seed-adjusted z-score was -0.65 (inactive).

With GGGAGAGUGGUGAACGUAUTT against CBR1, the median seed-adjusted z-score was -0.6 (inactive).

For the sequence ACACGUUGGAAGUAGCUGATT against OTUD4, the median seed-adjusted z-score is 0.167 (inactive). The same measure for GAUCAUUGCUGGGAAUCUATT against GPR52: -1.17 (active). The same measure for CUCUGAUUAUCAUGAGAUATT against SRGAP2: 0.0323 (inactive); for CCUUGAUCAUCGACAUUCUTT against GIT1: -0.307 (inactive). In the case of GGAGAGUGCUACAAGGUGATT against COL6A2, the median seed-adjusted z-score is 0.0119 (inactive).

Regarding UCAACCUCAUGGACUUUAATT against SLC5A5, the median seed-adjusted z-score was 1.01 (active). The same measure for CAACGGCAACGGAGAGGAUTT against SLC24A6: -0.792 (inactive).

In the case of GUGUGAUGAUAUUCGAAAATT against SGPP1, the median seed-adjusted z-score was 0.0859 (inactive). Under UGACUUUCCUCUCUACGGUTT against SLC10A3 stands -0.25 (inactive). The same measure for GUUCCUCACUUAUCGCUAUTT against ADAMTSL3: -0.0419 (inactive); for GGAUUUUUGAUUUUCCGAATT against TUBAL3: 1.05 (active); for CAAUCCUCAUGCUAAACCATT against SGK1: -0.659 (inactive).

As for GCUGUGCCUUAUAACCGAATT against LRRK2, the median seed-adjusted z-score was -0.671 (inactive).

Turning to GGCAGAUGAUGGUAUCACATT against CNGA4, the median seed-adjusted z-score was 0.125 (inactive). On to CCCUGAACAUACCUACUGATT against BRS3, for which the median seed-adjusted z-score was 0.224 (inactive).

As to GAAUGUUCAAGAUCGAUUUTT against RANBP2, the median seed-adjusted z-score was 1.53 (active).

With GGAUGAUCAUGAGCGGCAATT against PHKG1, the median seed-adjusted z-score is -0.153 (inactive). Turning to CCAGACAGGAGGAACCAUATT against HDAC11, the median seed-adjusted z-score is 0.259 (inactive). Consider CGCGGUGCAUAUGAAGAUATT against PIGM, for which the median seed-adjusted z-score was 1.36 (active). The same measure for GCUUCACCCUGGCUAGAAATT against ECHDC2: -0.0827 (inactive); for AAGAUGCUCUCCCACCUAATT against POLD4: 0.225 (inactive).

Take GCUGAUACCUUCUACCGUATT against GDPD2: the median seed-adjusted z-score is -0.0868 (inactive). Under CAUCAUCCAUGGUAGCUUUTT against DUOX1 stands -1.09 (active).

Turning to GAAGGAGUUUGCACAGAAATT against DHDH, the median seed-adjusted z-score was 0.522 (inactive). The same measure for GCAAGAUAACAAUUGAUAUTT against ANKRD30A: 0.259 (inactive); for CGGACGAAGAGAUUGGGAATT against DRAP1: 1.08 (active); for GCAUGCAGAUGUUCGGCAATT against CACNA1F: 0.22 (inactive). The same measure for CCAGCUCCUUUAUCAAGCATT against RAD51: 0.594 (inactive). Under GAACUGACAAGCUUAGUAATT against SAP18 stands 2.14 (active); under GAUGAUAUUUAUUCACCAATT against ZBTB25, 0 (inactive); under GGCUCUUACAAGUCCUUAUTT against CHRM2, 0.053 (inactive). With CACGAGGAGUGGACAAUAUTT against UCK1, the median seed-adjusted z-score is -0.599 (inactive).

Consider GCCUUCUACACUUACAUGATT against EVX1, for which the median seed-adjusted z-score is 1 (active).

Consider GCACGAUUACUACUACCGATT against PNPLA1, for which the median seed-adjusted z-score is 0.00692 (inactive).

On to CCCAGGAAGUUCUACUACATT against HS6ST1, for which the median seed-adjusted z-score is -0.436 (inactive).

Take GCAAGUAUUUUGACAAGGUTT against KIF7: the median seed-adjusted z-score is 0.0274 (inactive).

With GGAUCUCAGUCAAAGGCAUTT against CPZ, the median seed-adjusted z-score was -0.0748 (inactive). Under UUGAUAAGGUUAAACCACATT against CSTA stands -0.351 (inactive); under UGGAGUAUCCUAUCAUGUATT against MGST3, -0.0509 (inactive). The same measure for CAUUAUCUAUUCUAGACAATT against TTC18: -1.15 (active); for GCCGUGACCUACUUCAUCATT against SLC29A4: 0.0192 (inactive). The same measure for GAGUAGCAGGAAAAACGAATT against SNX13: 0.253 (inactive). In the case of GCAUAUGAUUUUAUGGUAATT against FBXW7, the median seed-adjusted z-score is 0 (inactive). Under CACCAUUGCAAACCAAAUATT against KCNQ5 stands 0.0191 (inactive); under AGAGGAGAGUGGAAUUCCATT against ARID3C, -1.32 (active). Under UGUGGAUCUGCUUACCAAATT against ZFAND2B stands 0 (inactive); under GUAUCCAUGUGCAUUUUAATT against NT5E, 0.199 (inactive). In the case of ACCGUAUUCCUAUAUCUCATT against FOXA3, the median seed-adjusted z-score is 0.128 (inactive).

On to UGACCUUUCCUAUCUAUAATT against MCART6, for which the median seed-adjusted z-score was 0.714 (inactive). Under GUCCCGCUAUGACUACUUUTT against GRM2 stands -0.664 (inactive); under GGCUGAAUUAUGACCGGAATT against PPFIA4, 0.0399 (inactive); under CGGUCAAUGUUCUAAAGAUTT against CACNG5, -0.41 (inactive). The same measure for CGAACUGCUUUAUGACCUATT against KIF20A: 0.906 (inactive); for CUACCCAACCUGUAGCUAATT against UBE2J1: -1.2 (active). Under GGACAAAGACUGUCGCCUATT against DHX35 stands -0.066 (inactive); under GACUAGUUUUGAUCAGGAATT against ZBTB5, 0.314 (inactive); under GCGUGACAGUGAUCCUGUATT against SLC27A5, 0.441 (inactive). Regarding CAUUCUCAGUCAUCAUAGATT against ATP8A2, the median seed-adjusted z-score is 0 (inactive). As to GCCUUAAAGACUUACCGAATT against USPL1, the median seed-adjusted z-score was -1.87 (active).

For GAAUCAAUAUAAUCUAGCATT against UBE2Q2, the median seed-adjusted z-score was 0.146 (inactive). Under UCAUGAGCCUGAUAAGUGATT against PPP2R5D stands 0.848 (inactive); under GAGUGGAAGUGUACCAACATT against HCFC1, 1.47 (active).

In the case of CGAAUGCAUCAGAUCAACATT against UBA2, the median seed-adjusted z-score is 0.694 (inactive). For CCGUUGCUAUGAACAAGUUTT against B4GALT3, the median seed-adjusted z-score is -0.138 (inactive).

As for GACCUUGAAUGUUCAACAUTT against ZNF470, the median seed-adjusted z-score was -1.26 (active). For GCACCAACCUGACCUGUCATT against CD33, the median seed-adjusted z-score was -0.355 (inactive). Under GUUUGCAUGUGACAAUGGATT against PPTC7 stands 0.49 (inactive). Under AGUACGGACAGAUCUCUGATT against CIRBP stands -0.701 (inactive); under AGUACAUCGCGGAUCUGUATT against RCN3, -2.44 (active).

For CGAUAUGAUUGGCCAGAGATT against GIPC3, the median seed-adjusted z-score is -0.27 (inactive). Under GGUGUGCGGUUCAUCUUCATT against ILVBL stands 0.343 (inactive); under GCAACAUCCUGGUUUUCGATT against LRP2, -0.512 (inactive). The same measure for CGACUCUGACACCACCAUATT against GOSR2: -1.25 (active).

As to GAGCCGCUGGUGUAUCUUUTT against TLR4, the median seed-adjusted z-score was 0.113 (inactive).

For GGAUCCUACUGGUAAAACUTT against NUDT5, the median seed-adjusted z-score is 0.228 (inactive). Under CCAGCUCUUCCAUACAAUATT against RAB9A stands 0.247 (inactive); under GUCCUUUAACUGAAGCUUUTT against NDUFB9, -0.982 (inactive).

Regarding CAACAUCUAUGAUUGGAAUTT against RFXANK, the median seed-adjusted z-score was -0.0665 (inactive). Under GCCCGUCUGCAGUACCUAATT against ADAP2 stands -1.1 (active); under GAUUCUUUUGAAAAAGUGATT against ZNF675, -0.343 (inactive); under GGUUUGCCCUUAUCUUGUATT against RDH10, -0.28 (inactive).

With GAGAGAAACUGUCAGAGUATT against RNF185, the median seed-adjusted z-score was -0.388 (inactive). Under CGAAGAAUCUUCCGAAGAATT against EIF2AK1 stands -0.546 (inactive). Under CUUGGAUGAUGGCAAGACATT against TCEB2 stands 1.28 (active); under CAGGCUCACUCGCAAAGAATT against USP31, -0.755 (inactive); under CUUUUUACGUGAGCGUAUATT against NAP1L1, 0.263 (inactive).
